This is a sample that favours compounds with a hit; in the whole collection about 9.2% have one here.
Rab9 promoter act: activators of Rab9 promoter; Potency, µM (top dose mostly 9.22 µM), for inactives: at the top dose activation, negative = inhibition, actives largely listed as activators; actives 2.8% (n = 320,000); Huh7 Rab9 promoter-luciferase reporter, luminescence, 24 h; AID 485297; further: % of control where 0% means no effect; nearly all actives have a fitted effect of over 60% in size
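Promoter activation is measured as luciferase luminescence in Huh7 cells stably transfected with a Rab9 promoter–luciferase construct, following 24 h compound exposure at 37 °C and 10 min reagent incubation at ambient temperature.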
NPC1 promoter act: NPC1 promoter activation; Huh7 NPC1 promoter luciferase reporter, 24 h; AID 485313; actives 2.4% (n = 320,000); Potency, µM (top dose mostly 9.22 µM), for the others: at the highest dose activation, most hits filed as activators; further: % of control where 0% means no effect; nearly all actives have a fitted effect of over 60% in size
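Huh7 reporter cells (NPC1 promoter driving luciferase) are dosed with compound for 24 h at 37 °C, 5% CO2; luciferase detection reagent is then added and luminescence measured after 10 min at ambient temperature.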
FLuc counter: firefly luciferase modulation, counter-screen for miR-21 project. purified FLuc, Km substrates, luminescence inhibition. Potency, µM (titrated, usually from 57.5 µM), for inactives: top-dose activity change, negative = inhibition, most hits filed as inhibitors. actives 6.9% (n = 360,000). AID 588342;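 further: plate controls were vehicle for no effect and reference inhibitor for full effect; nearly all actives have a fitted effect of over 55% in size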
Target sequence (P08659 whole entry, looked up): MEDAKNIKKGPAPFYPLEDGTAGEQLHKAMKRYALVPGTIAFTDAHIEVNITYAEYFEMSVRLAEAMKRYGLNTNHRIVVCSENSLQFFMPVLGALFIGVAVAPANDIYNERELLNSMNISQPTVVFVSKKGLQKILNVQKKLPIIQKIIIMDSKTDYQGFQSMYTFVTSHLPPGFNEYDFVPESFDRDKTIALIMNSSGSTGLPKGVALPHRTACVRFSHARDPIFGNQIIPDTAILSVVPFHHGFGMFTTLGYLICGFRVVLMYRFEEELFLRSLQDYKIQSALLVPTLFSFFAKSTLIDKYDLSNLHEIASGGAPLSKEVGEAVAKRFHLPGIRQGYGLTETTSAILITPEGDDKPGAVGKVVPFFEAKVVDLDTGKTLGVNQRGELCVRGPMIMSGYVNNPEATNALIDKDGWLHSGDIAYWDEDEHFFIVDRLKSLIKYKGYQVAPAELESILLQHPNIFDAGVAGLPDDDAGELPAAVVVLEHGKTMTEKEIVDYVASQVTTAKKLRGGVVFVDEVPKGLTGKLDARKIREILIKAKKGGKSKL
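Purified P. pyralis luciferase, 10 nM final, with Km-level 10 uM D-luciferin and 10 uM ATP in 50 mM Tris acetate pH 7.5, 10 mM Mg acetate, 0.01% Tween-20, 0.05% BSA; 6-point qHTS titration about 60 µM downward; luminescence read.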
ELG1 genotox: genotoxicity induction in ELG1-luciferase HEK293T cells; HEK293T ELG1-luciferase reporter, luminescence, 16 h; Potency, µM (doses to about 46 µM), for the others: at the highest dose activity change, positive = activation, hits mostly activators; actives 1.3% (n = 330,000); AID 504466; further: % of control where 0% means no effect; nearly all actives have a fitted effect of over 60% in size
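Reporter readout depends on ELG1 protein level, which increases with genetic stress. After 16 hr compound exposure at 37 °C, luciferase activity was quantified using ONE-Glo.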
ELG1 DNA repair: ELG1-dependent DNA repair inhibition | HEK293T ELG1-luciferase reporter, luminescence, 16 h; DNA damage induced by 5-fluorouridine | Potency, µM (series often up to 46.1 µM), without a hit: at the highest dose activity change, negative = inhibition, hits mostly inhibitors | actives 2.3% (n = 330,000) | AID 504467; further: on the % scale 0 is the no-effect control and ±100 the full control effect; nearly all actives have a fitted effect of over 55% in size
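Cells (2,000 per well) received 5-fluorouridine plus test compound or DMSO and were incubated 16 hr at 37 °C, 5% CO2. Luciferase activity was read by luminescence 30 min after ONE-Glo addition; signal suppression marked inhibition of damage-induced ELG1 function.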
SMN2 splice enh: increases expression of the SMN2 splice variant; HEK293 SMN2-luciferase splicing reporter, luminescence, 30-36 h; actives 2.8% (n = 210,000); Potency, µM (series often up to 46.1 µM), for inactives: at the highest dose activity change, positive = activation, most hits filed as activators; further: % of control where 0% means no effect; nearly all actives have a fitted effect of over 55% in size
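HEK293 cells carry an SMN2 […]–luciferase reporter in which exon 7 inclusion puts luciferase in frame. Cells were plated 10-12 h before compound addition, then incubated 30-36 h at 37C. ONE-Glo luminescence was read; sodium butyrate at 4.5 mM final served as control.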
* marks the source's active call; other numbers are inactive results; ? = inconclusive; / = no result shown; [ ] = remark or other dose. The call rests on the fitted dose curve; in most records, active means well fitted curve in the direction sought with a large enough effect; inconclusive means small, poorly fitted or top-dose-only effect, or another doubt; inactive means no such curve, though single readings can be large; an effect the other way counts as inactive or inconclusive. Potency means the concentration at half of the fitted maximal effect.

SMILES	Rab9 promoter act	NPC1 promoter act	FLuc counter	ELG1 genotox	ELG1 DNA repair	SMN2 splice enh
O=C(N/N=C/c1cc2c(cc1Br)OCO2)c1ccccn1	1.26µM*	2.51µM*	2.69µM*	?	?	/
O=C(Nc1ccc2c(c1)OCCO2)c1ccc(Br)o1	1.58µM*	1.26µM*	2.13µM*	?	?	14.1µM*
CN(C)C(=O)[C@H]1C[C@H]1[C@@H](O)[C@H](CO)NC(=O)[C@H](COCc1ccccc1)NC(=O)OC(C)(C)C	3.16µM*	0.4%	2.8%	-2.1%	11.9%	/
COC(=O)CNC(=O)C1(CC(C)C)C=CCN1C(C)=O (configuration not stated)	/	/	/	/	/	12.6µM*
O=C(Cc1ccccc1)N1CCCC(c2nc(-c3ccc(S(=O)(=O)N4CCCC4)cc3)no2)C1 (configuration not stated)	0.7%	-5.4%	5.7%	-15.1%	?	-45.4%
Oc1c(N=NC(=S)Nc2ccccc2F)c2ccccc2n1Cc1ccccc1Cl	-2.5%	-4.9%	0.2%	-5.3%	-18.6%	-47.6%
CCOc1ccc(NC(=O)CN(C)C(=O)c2cccnc2Sc2ccc(Cl)cc2)cc1OCC	-2.6%	-5.5%	5.6%	-2.1%	?	/
COc1ccc(NC(=S)N2CCC(c3ccccc3)C2)cc1 (configuration not stated)	2µM*	2.51µM*	6.75µM*	9.2µM*	?	/
Cc1ccc(Cl)c(NC(=O)Nc2csc3c2CCCC3)c1	/	/	?	/	/	7.9%
Cc1nnc2c3ccccc3c(-c3cccs3)nn12	0.3%	-21.9%	-0.1%	12.6µM*	?	11.2µM*
O=C(CN1CCOCC1)Nc1nc(-c2ccc3c(c2)CCN3S(=O)(=O)c2ccccc2)cs1	-10.4%	-2.3%	-5.6%	-9.5%	?	-52.5%
COC(=O)N/N=C(\C)c1ccco1	3.1%	-2.4%	-2.4%	-9.3%	0.0%	-1.3%
Cc1ccc(Nc2nc(CSc3nnc(-c4cccnc4)n3-c3ccccc3C)cs2)cc1	1.6%	2.7%	10.7µM*	0.9%	-28.8%	-43.6%
Cc1ccc(Cn2c(O)c(N=NC(=S)Nc3ccccc3F)c3ccccc32)cc1	-1.5%	-2.2%	-0.5%	-7.1%	5.17µM*	/
O=C1CSC(=S)N1/N=C/c1ccc2c(c1)OCCO2	-4.0%	-4.2%	16.9µM*	0.0%	-2.4%	/
COc1ccccc1NC(=O)N1CCC(c2nc3cc(C)c(C)cc3[nH]2)CC1	-26.4%	-7.6%	?	?	10.7%	12.3%
O=C(CSc1ncccc1-c1nc2ccccc2[nH]1)N1CCCCC1	12.0%	10.1%	16.9µM*	15.1%	?	4.7%
CCn1nnc(-c2ccccc2NC(=O)c2cc(OC)c(OC)c(OC)c2)n1	3.1%	-4.6%	-0.2%	-7.9%	16.4µM*	4.0%
Cc1sc2c(c1C)CN(Cc1ccncc1)CN2C(=O)c1ccco1	9.6%	2.7%	?	1.3%	?	-5.6%
CCOC(=O)CSc1nc2cccnc2n1C	-13.3%	1.1%	-2.0%	-0.1%	-4.2%	7.5%
O=C(CSc1ccc(-c2ccc(Cl)cc2)nn1)N1CCCc2ccccc21	4.5%	-2.0%	15.1µM*	-3.6%	9.0%	-27.2%
CCC(CC)C(=O)Nc1cccc(SC)c1	-1.9%	-1.1%	-3.8%	-3.0%	6.2%	/
CC1CCC(NC(=O)c2ccc(NS(=O)(=O)c3ccc4[nH]c(=O)[nH]c4c3)cc2)CC1 (configuration not stated)	?	?	?	18.3µM*	?	/
O=C(N/N=C/c1ccc(-c2ccc(S(=O)(=O)Nc3ncccn3)cc2)o1)c1cc2ccccc2cc1O	1.4%	0.0%	21.3µM*	-11.1%	-7.9%	?
CCCNC(=O)c1c(N)n(-c2cccc(OC)c2)c2nc3ccccc3nc12	2.4%	-1.7%	1.9%	-10.2%	16.4µM*	-9.8%
SMILES	Rab9 promoter act	NPC1 promoter act	FLuc counter	ELG1 genotox	ELG1 DNA repair	SMN2 splice enh
CCCN(CCC)CCCNC(=O)c1cn(-c2ccc(OC)cc2)c(=O)c2ccccc12	-0.7%	-3.2%	2.2%	0.1%	8.5%	/
Cc1ccccc1NC(=S)N(CCN1CCOCC1)Cc1ccccc1F	0.8%	-1.5%	-1.2%	-7.9%	-2.4%	/
O=C(COc1ccccc1Cl)Nc1ccccc1C(=O)Nc1cccc(C(=O)O)c1	?	?	7.57µM*	?	?	/
COc1ccc(Cc2nc3ccc(C(=O)N4CCCCC4CCO)cc3o2)cc1 (configuration not stated)	-3.8%	8.6%	-7.4%	2.2%	-2.8%	/
O=C(CNc1cccc([N+](=O)[O-])c1)N/N=C/c1ccc(F)cc1	1.3%	0.6%	-6.8%	1.1%	4.0%	-5.4%
COc1cc(Nc2cc(C)nc3ncnn23)cc(OC)c1	1.4%	-17.3%	0.6%	23.1µM*	?	?
CCC(C)Nc1nnnc2c1sc1nc3c(cc12)COC(C)(C)C3 (configuration not stated)	1.3%	3.9%	-6.7%	-5.4%	23.1µM*	-2.2%
COc1ccc(NC(=O)N2CC[C@@]3(CCCN(C(C)=O)C3)C2)cc1	/	/	/	/	/	-4.8%
COC(=O)C(NC(=O)c1ccccc1Cl)(Nc1ncc(S(=O)(=O)c2ccc([N+](=O)[O-])cc2)s1)C(F)(F)F (configuration not stated)	-3.7%	-1.6%	3.0%	-10.5%	-19.2%	-19.5%
COc1ccc(-c2csc(N(CCCN(C)C)C(=O)c3ccccc3F)n2)cc1	-2.1%	-2.1%	1.4%	0.3%	-7.8%	/
O=C(Nc1ccc(O)cc1)/C(=C\C=C\c1ccccc1)NC(=O)c1ccccc1	2.5%	-3.2%	9.53µM*	-8.6%	?	/
CCN1C(=O)CC(N2CCN(c3ccc(C(=O)c4ccccc4)cc3)CC2)C1=O (configuration not stated)	/	/	19µM*	/	/	-13.6%
Cc1c(CCC(=O)N2CCC(C(=O)O)CC2)c(=O)oc2cc3oc4c(c3cc12)CCCC4	5.0%	0.3%	10.7µM*	0.0%	23.7%	/
COCCn1c(C)cc(C(=O)CSc2nc3ccccc3c(=O)[nH]2)c1C	1.58µM*	1.78µM*	5.36µM*	?	?	?
Oc1cccc(NC(=S)Nc2cccnc2)c1	1.7%	-0.2%	1.0%	0.3%	2.1%	4.0%
CC(C)(C)Nc1nc(-c2ccc3c(c2)CCN3C(=O)C2CC2)cs1	?	1.78µM*	3.01µM*	?	?	/
CCSc1nsc(NC(=O)Nc2ccccc2F)n1	1.58µM*	2.82µM*	10.7µM*	-5.2%	?	/
COc1ccc(C(=O)Nc2cnc3ccccn3c2=O)cc1	3.55µM*	2.82µM*	16.9µM*	?	?	17.8µM*
Cc1ccc(NC(=O)CSc2ncc(S(=O)(=O)c3ccc(C(C)C)cc3)c(=O)[nH]2)cc1C	/	/	?	/	/	-2.6%
O=C(O)CCCc1nc2ccccc2s1	-1.2%	-1.3%	?	3.2%	0.0%	?
Cc1cccc(-c2noc(-c3c(C)noc3C)n2)c1	3.16µM*	1.58µM*	?	3.6%	?	/
CC1CCN(CC(=O)Nc2cccc(Cl)c2)CC1	-5.4%	-1.5%	-2.3%	-3.3%	2.9%	-4.7%
